Assay outcomes deposited in PubChem by The Scripps Research Institute Molecular Screening Center.
Only a selection was taken, and hits are over-represented in it overall.
TTR transcr act: increases transthyretin transcription; SH-SY5Y TTR promoter Gaussia luciferase, luminescence; 100% = recombinant luciferase protein wells; activation, % at 16.7 µM; actives 1.3% (n = 92,000);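 active means activation above the mean of all tested compounds plus 3 SD, cut at about 9.5% in these data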;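 further: cells exposed to compounds for one day before reading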
HuH7 TTR inh: counter-screen for TTR activators: TTR transcription inhibitors in HuH7 cells; AID 1117279; HuH7 TTR promoter-Gaussia luciferase reporter, luminescence; inhibition, % at 16.7 µM; actives 4% (n = 1,100); shares compounds with TTR transcr act;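 active means average inhibition above the solvent-only control wells' mean plus 3 SD, cut at about 15% in these data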;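 further: inhibitors lower well luminescence so higher value means more inhibition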
TTR up confirm: human TTR transcription activation, confirmation. shares compounds with TTR transcr act. SHSY5Y TTR promoter Gaussia luciferase, luminescence; 100% = purified Lucia enzyme wells, no cells. activation, % at 16.7 µM. 1,100 tested, under 10 active;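 active means mean activation above a set limit taken from the earlier primary screen, cut at about 11% in these data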
Large screens that a line does not name were inactive (follow-up assays come after a bar, where shown).

CC1=C(C(=O)Nc2cccc(C(=O)NC(C)c3ccccc3)c2)SCCO1 (centres undefined)	TTR transcr act 11 | HuH7 TTR inh inactive | TTR up confirm inactive
Clc1cccc(-c2nc3ccc(Br)cn3c2Cc2ccccc2)c1	none
C[C@H]1[C@@H](OC(=O)N2CCN(c3ccccc3)CC2)CC[C@@]23CCCN2C(=O)CCC[C@@H]13	none
C=CCN(Cc1ccc(OC)cc1OC)C(C#Cc1ccccc1)c1ccccc1 (centres undefined)	none
CCOC(=O)c1cccc(NC(=O)CCc2nc(-c3ccccc3F)no2)c1	none
CCc1nc2ccc(C(=O)N(CC)CCN(C)C)cn2c1N(C=O)CCC(C)C	none
C=CCCC(=O)N[C@H]1CC[C@@]23CCCN2C(=O)CCC[C@H]3[C@H]1C	none
Cc1cc(C)c(C(=O)C[n+]2cccc(C(N)=O)c2)c(C)c1	TTR transcr act 14 | HuH7 TTR inh inactive | TTR up confirm inactive
CCOC(=O)[C@@]12CCC3=C1N(CCC3)C(=O)[C@H](CC(=O)NCCCOC)C2	none
CC[C@]12c3[nH]c4cc(CCC(=O)N(C)C)ccc4c3CCN1C(=O)[C@@H](CC(=O)NCc1ccco1)C[C@@H]2C(=O)N1CCN(C(=O)C2CC2)CC1	none
Cn1c2ccccc2c2ncn(Cc3ccco3)c(=O)c21	none
O=C(NCCc1ccccc1)OCc1cn(-c2ccc(F)c(F)c2)nn1	none
FC(F)(F)c1ccc(Cn2ccc3ccc(-c4ccc5ccn(Cc6ccc(C(F)(F)F)cc6)c5c4)cc32)cc1	none
O=C(O)CSC(=S)N1CCCC1	TTR transcr act 10 | HuH7 TTR inh inactive | TTR up confirm inactive
COc1ccccc1CNC(=O)c1cc(-c2ccccc2C)nn1CC1CC(c2cccnc2)=NO1 (centres undefined)	none
CCc1ccccc1NC(=O)C1CCCN(c2ncccn2)C1 (centres undefined)	TTR transcr act 12.1 | HuH7 TTR inh inactive | TTR up confirm inactive
COc1nc(Oc2ccc(/C=N/O)cc2)nc(N(C)C)n1	none
O=C(COC(=O)C12CC3CC(CC(Br)(C3)C1)C2)NNC(=O)c1ccccc1	none
CCCCOCCCNC(=O)C[C@@H]1C[C@]2(C(=O)OCC)CCC3=C2N(CCC3)C1=O	none
C=CCN=C1CC(C)(C)C(C(=O)OC)C(O)=C1C(=O)CCC (centres undefined)	none
O=C(NCc1cccc(Cl)c1)c1ccc(-c2csnn2)cc1	none
COc1ccc(CCNC(=O)Cn2cnc3c(nnn3Cc3ccccc3F)c2=O)cc1OC	TTR transcr act 22 | HuH7 TTR inh inactive | TTR up confirm inactive
Cc1c(Cl)cccc1NC(=S)NC(=O)c1ccccc1	none
Cc1cccc(C(=O)Nc2onc(C)c2C#N)c1	none
Cc1cc(C)nc(NCc2ccc(Cl)cc2)n1	none
COc1cc(F)ccc1Oc1cccc2c1S(=O)(=O)N([C@H](C)c1ccccc1)C[C@@H](COCc1ccccc1)O2	none
CCOC(=O)c1ccc(NC(=S)N2CCN(C)CC2)cc1	none
Cc1cccc(C)c1OCc1cccc(C2Nc3ccccc3C(=O)N2Cc2ccco2)c1 (centres undefined)	none
COc1ccc(-c2coc(CCC(=O)N3CCN(c4cc(C)ccc4C)CC3)n2)cc1	none
CN1C(C(=O)NCc2ccco2)=CC(c2ccc(F)cc2)=NS1(=O)=O	none
CCCCOc1ccc(C(=O)NC2CCCCN(Cc3ccc(Cl)cc3)C2=O)cc1 (centres undefined)	none
CCOC(=O)c1cnc2cc(-c3ccc(C(C)(C)C)cc3)nn2c1N	none
COc1ccc(C2CC(=O)C3=C(C2)NC(C)=C(C#N)C3c2ccc(N(C)C)cc2)cc1 (centres undefined)	none
O=C(CSc1nnc(CNC(=O)c2ccccc2)o1)Nc1ccc2c(c1)OCO2	none
COc1cc(-c2cc(C(=O)NN3CCN(C)CC3)c3ccccc3n2)cc(OC)c1OC	TTR transcr act 35.8 | HuH7 TTR inh inactive | TTR up confirm inactive
CCOC(=O)C1C(=O)CC(C)(O)C(C(=O)OCC)C1c1ccc(Br)cc1 (centres undefined)	none
O=C1Oc2ccccc2C2(O)C3CCCCCC3C12 (centres undefined)	TTR transcr act 13.3 | HuH7 TTR inh inactive | TTR up confirm inactive
CN(Cc1ccccc1)C(=O)OCc1cn(Cc2cccc(F)c2)nn1	none
CCN(CC)S(=O)(=O)c1ccc2c(c1)nc(SC(C)C(N)=O)n2-c1ccc(OC)cc1 (centres undefined)	TTR transcr act 26 | HuH7 TTR inh inactive | TTR up confirm inactive
CCOC(=O)c1c(C)[nH]c(C(=O)COC(=O)c2ccco2)c1C	none
O=C(OCC#CCSc1nnc(-c2cccc3ccccc23)o1)c1csc2ccccc12	none
CC(=O)c1cc(-c2cccc(Cl)c2O)c(=O)n2c1CCC2	none
Cc1csc(NC(=O)c2ccccc2)n1	none
COc1ccc(CC(=O)Nc2cccc(-c3csc(C)n3)c2)cc1	none
COc1ccc(C(=O)c2[nH]c(N)c(C(=O)c3ccccc3)c2-c2ccc(OC)c(OC)c2)cc1	none
OC(C#CCN1CCCC1)c1ccccc1 (centres undefined)	none
Nc1nc(-c2ccccc2)cn1/N=C/c1ccccc1	none
CCN(CC)S(=O)(=O)c1cc(NS(=O)(=O)c2cccc(Cl)c2Cl)ccc1C	none
O=C(CSc1ncccc1C(=O)O)c1ccc2ccccc2c1	TTR transcr act 12 | HuH7 TTR inh inactive | TTR up confirm inactive
CCCOc1ccc(C(=O)OCC(=O)c2c(N)n(C)c(=O)n(C)c2=O)cc1OC	none
Cc1ccccc1NC(=O)CCCCCN1C(=O)[C@@H]2Cc3ccccc3CN2C1=O	none
CCOCCCNC(=O)CCNC(=O)c1cc(OC)c(OC)c(OC)c1	none
Cc1ccc(/C=N\NC(=O)c2cncc(Br)c2)o1	none
O=C(NNS(=O)(=O)c1ccc(F)cc1F)c1csc(-c2cccnc2)n1	TTR transcr act 19.3 | HuH7 TTR inh inactive | TTR up confirm inactive
Cc1ccc(CN[C@@H]2CC[C@@]34CCCN3C(=O)CCC[C@H]4C2)cc1	none
COc1ccc(Cn2ccc3ccc(-c4ccc5ccn(C(=O)c6cccc(OC)c6)c5c4)cc32)cc1	none
C[C@H](CO)N1C[C@H](C)[C@@H](CN(C)C(=O)c2cc(-c3ccccc3)on2)OCc2cnnn2CCCC1=O	none
CCOc1cc(OCC)cc(C(=O)N2CCC[C@@H]2C(=O)N2CCC[C@H]2C(=O)NCc2ccncc2)c1	none
O=C(CCSc1ccccc1)NCC1CCCO1 (centres undefined)	TTR transcr act 15 | HuH7 TTR inh inactive | TTR up confirm inactive
CCCCCCC(=O)Oc1cccc(C2=CC(=O)CC(C)(C)C2=O)c1	TTR transcr act 9.7 | HuH7 TTR inh inactive | TTR up confirm inactive
CCOc1ccc(OCC)c(NC(=O)CCNS(=O)(=O)c2cc(Br)cnc2N)c1	none
COc1cc(OC)c(C2C(C#N)=C(C)NC(C)=C2C#N)c(C(=O)O)c1	TTR transcr act 29.7 | HuH7 TTR inh inactive | TTR up confirm inactive
CC(C)CNC(=S)NC(=O)c1csc([N+](=O)[O-])c1	none
c1ccc(-c2ccc(-c3ccccn3)s2)nc1	none
O=C(CCSCCC(=O)NCC1CCCO1)NCC1CCCO1 (centres undefined)	none
O=c1[nH]c(CNCc2cccnc2)nc2ccccc12	none
Cc1ccc2nc(NC(=O)c3ccc4c(c3)OCO4)sc2c1	none
CCCNC(=O)N(C)C[C@@H]1Oc2cc(Br)ccc2S(=O)(=O)N([C@@H](C)CO)C[C@H]1C	none
O=C1OCC(O)=C1Cc1ccccc1	none
CCOc1ccc(C(=O)N[C@H](C(=O)Nc2ccccc2OC)C(C)C)cc1	none
CCOC(=O)C1=C(CS(=O)(=O)c2ccccc2)NC(=O)NC1c1ccccc1 (centres undefined)	none
